# Screen size: about 5,500 compounds; about 2,000 (36%) were called active. Roughly 18% stayed inconclusive and do not appear here. The list shows a part of the results. A number with no mark means an inactive call. No stated cut-off is given here; in the data, active means normalized growth mostly below about 0.91 (no sharp cut-off); inconclusive means no clear call, values can overlap the other calls; inactive means mostly above about 0.92.
# Experiment: chemical genetic growth profiling, strain panel (AID 1159580);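 further: tested at 20 µM; growth read once vehicle control cultures reached saturation at 30 °C; 1 = growth at the plate median or of vehicle wells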
# Settings: growth OD
smiles,measurement,setting,value
Cc1ccc(Cl)c(Nc2ccccc2C(=O)O)c1Cl,normalized growth,"S. cerevisiae deletion strains, locus YJR066W, strain TOR1, stronger effect = lower value",0.963
same,normalized growth,"S. cerevisiae deletion strains, locus YJR075W, strain HOC1, stronger effect = lower value",0.877 (active)
same,normalized growth,"S. cerevisiae deletion strains, locus YKL009W, strain mrt4, stronger effect = lower value",0.97
same,normalized growth,"S. cerevisiae deletion strains, locus YKL068W, stronger effect = lower value",0.975
same,normalized growth,"S. cerevisiae deletion strains, locus YKL085W, strain MDH1 (second series), stronger effect = lower value",0.957
same,normalized growth,"S. cerevisiae deletion strains, locus YKL085W, strain MDH1, stronger effect = lower value",0.957
same,normalized growth,"S. cerevisiae deletion strains, locus YKL160W, strain elf1, stronger effect = lower value",0.824 (active)
same,normalized growth,"S. cerevisiae deletion strains, locus YKR001C, strain vps1, stronger effect = lower value",0.581 (active)
same,normalized growth,"S. cerevisiae deletion strains, locus YKR026C, strain gcn3, stronger effect = lower value",0.893 (active)
same,normalized growth,"S. cerevisiae deletion strains, locus YKR091W, strain srl3, stronger effect = lower value",0.879 (active)
same,normalized growth,"S. cerevisiae deletion strains, locus YLL001W, strain dnm1, stronger effect = lower value",0.815 (active)
same,normalized growth,"S. cerevisiae deletion strains, locus YLL026W, stronger effect = lower value",0.893 (active)
same,normalized growth,"S. cerevisiae deletion strains, locus YLL041C, strain sdh2, stronger effect = lower value",0.886 (active)
same,normalized growth,"S. cerevisiae deletion strains, locus YLR027C, strain aat2, stronger effect = lower value",0.907 (active)
same,normalized growth,"S. cerevisiae deletion strains, locus YLR039C, strain RIC1, stronger effect = lower value",0.399 (active)
same,normalized growth,"S. cerevisiae deletion strains, locus YLR058C, strain SHM2, stronger effect = lower value",0.895
same,normalized growth,"S. cerevisiae deletion strains, locus YLR102C, strain apc9, stronger effect = lower value",0.887 (active)
same,normalized growth,"S. cerevisiae deletion strains, locus YLR113W, strain HOG1, stronger effect = lower value",1.02
same,normalized growth,"S. cerevisiae deletion strains, locus YLR221C, strain rsa3, stronger effect = lower value",0.809 (active)
same,normalized growth,"S. cerevisiae deletion strains, locus YLR258W, strain gsy2, stronger effect = lower value",0.852 (active)
same,normalized growth,"S. cerevisiae deletion strains, locus YLR262C, strain YPT6 (second series), stronger effect = lower value",0.499 (active)
same,normalized growth,"S. cerevisiae deletion strains, locus YLR262C, strain YPT6, stronger effect = lower value",0.492 (active)
same,normalized growth,"S. cerevisiae deletion strains, locus YLR268W, strain sec22, stronger effect = lower value",0.77 (active)
same,normalized growth,"S. cerevisiae deletion strains, locus YLR320W, strain mms22, stronger effect = lower value",0.659 (active)
same,normalized growth,"S. cerevisiae deletion strains, locus YLR330W, strain CHS5, stronger effect = lower value",0.893 (active)
same,normalized growth,"S. cerevisiae deletion strains, locus YLR342W, strain FKS1 (second series), stronger effect = lower value",0.789 (active)
same,normalized growth,"S. cerevisiae deletion strains, locus YLR342W, strain FKS1, stronger effect = lower value",0.857 (active)
same,normalized growth,"S. cerevisiae deletion strains, locus YLR357W, strain rsc2, stronger effect = lower value",0.994
same,normalized growth,"S. cerevisiae deletion strains, locus YLR370C, strain arc18, stronger effect = lower value",0.83 (active)
same,normalized growth,"S. cerevisiae deletion strains, locus YLR371W, strain rom2, stronger effect = lower value",0.894 (active)
same,normalized growth,"S. cerevisiae deletion strains, locus YLR384C, strain iki3, stronger effect = lower value",0.893 (active)
same,normalized growth,"S. cerevisiae deletion strains, locus YLR418C, strain cdc73, stronger effect = lower value",0.649 (active)
same,normalized growth,"S. cerevisiae deletion strains, locus YML016C, strain PPZ1, stronger effect = lower value",0.894 (active)
same,normalized growth,"S. cerevisiae deletion strains, locus YML032C, strain rad52, stronger effect = lower value",0.862 (active)
same,normalized growth,"S. cerevisiae deletion strains, locus YML120C, strain ndi1, stronger effect = lower value",0.795 (active)
same,normalized growth,"S. cerevisiae deletion strains, locus YML124C, strain tub3, stronger effect = lower value",0.888 (active)
same,normalized growth,"S. cerevisiae deletion strains, locus YMR058W, strain fet3, stronger effect = lower value",0.866 (active)
same,normalized growth,"S. cerevisiae deletion strains, locus YMR078C, strain ctf18, stronger effect = lower value",0.896 (active)
same,normalized growth,"S. cerevisiae deletion strains, locus YMR125W, strain sto1, stronger effect = lower value",0.854 (active)
same,normalized growth,"S. cerevisiae deletion strains, locus YMR129W, stronger effect = lower value",0.889 (active)
same,normalized growth,"S. cerevisiae deletion strains, locus YMR205C, strain PFK2, stronger effect = lower value",0.737 (active)
same,normalized growth,"S. cerevisiae deletion strains, locus YMR223W, strain ubp8, stronger effect = lower value",0.82 (active)
same,normalized growth,"S. cerevisiae deletion strains, locus YMR231W, strain pep5, stronger effect = lower value",0.843 (active)
same,normalized growth,"S. cerevisiae deletion strains, locus YMR263W, strain SAP30, stronger effect = lower value",0.873 (active)
same,normalized growth,"S. cerevisiae deletion strains, locus YMR307W, strain GAS1, stronger effect = lower value",0.638
same,normalized growth,"S. cerevisiae deletion strains, locus YNL067W, strain RPL9B, stronger effect = lower value",0.92
same,normalized growth,"S. cerevisiae deletion strains, locus YNL071W, strain lat1, stronger effect = lower value",0.702 (active)
same,normalized growth,"S. cerevisiae deletion strains, locus YNL153C, strain GIM3, stronger effect = lower value",0.898
same,normalized growth,"S. cerevisiae deletion strains, locus YNL175C, strain NOP13, stronger effect = lower value",0.907 (active)
same,normalized growth,"S. cerevisiae deletion strains, locus YNL183C, strain NPR1, stronger effect = lower value",0.992
same,normalized growth,"S. cerevisiae deletion strains, locus YNL197C, strain WHI3, stronger effect = lower value",0.893 (active)
same,normalized growth,"S. cerevisiae deletion strains, locus YNL209W, strain ssb2, stronger effect = lower value",0.917 (active)
same,normalized growth,"S. cerevisiae deletion strains, locus YNL224C, strain SQS1, stronger effect = lower value",0.915 (active)
same,normalized growth,"S. cerevisiae deletion strains, locus YNL233W, strain BNI4, stronger effect = lower value",0.913
same,normalized growth,"S. cerevisiae deletion strains, locus YNL248C, strain rpa49, stronger effect = lower value",0.931
same,normalized growth,"S. cerevisiae deletion strains, locus YNL250W, strain rad50, stronger effect = lower value",0.993
same,normalized growth,"S. cerevisiae deletion strains, locus YNL271C, strain bni1, stronger effect = lower value",0.955
same,normalized growth,"S. cerevisiae deletion strains, locus YNL298W, strain CLA4, stronger effect = lower value",0.932
same,normalized growth,"S. cerevisiae deletion strains, locus YNL307C, strain MCK1, stronger effect = lower value",0.645 (active)
same,normalized growth,"S. cerevisiae deletion strains, locus YNL322C, strain KRE1 (second series), stronger effect = lower value",0.903 (active)
same,normalized growth,"S. cerevisiae deletion strains, locus YNL322C, strain KRE1, stronger effect = lower value",0.893 (active)
same,normalized growth,"S. cerevisiae deletion strains, locus YNR049C, strain mso1, stronger effect = lower value",0.885 (active)
same,normalized growth,"S. cerevisiae deletion strains, locus YNR052C, strain pop2, stronger effect = lower value",0.835 (active)
same,normalized growth,"S. cerevisiae deletion strains, locus YOL006C, strain TOP1, stronger effect = lower value",0.697
same,normalized growth,"S. cerevisiae deletion strains, locus YOL012C, strain htz1",0.653
same,normalized growth,"S. cerevisiae deletion strains, locus YOL147C, strain pex11, stronger effect = lower value",0.868 (active)
same,normalized growth,"S. cerevisiae deletion strains, locus YOR001W, strain rrp6, stronger effect = lower value",0.95
same,normalized growth,"S. cerevisiae deletion strains, locus YOR061W, strain CKA2, stronger effect = lower value",0.882 (active)
same,normalized growth,"S. cerevisiae deletion strains, locus YOR069W, strain VPS5, stronger effect = lower value",0.891 (active)
same,normalized growth,"S. cerevisiae deletion strains, locus YOR070C, strain gyp1, stronger effect = lower value",0.864 (active)
same,normalized growth,"S. cerevisiae deletion strains, locus YOR080W, strain dia2, stronger effect = lower value",0.914
same,normalized growth,"S. cerevisiae deletion strains, locus YOR083W, strain WHI5 (second series), stronger effect = lower value",0.971
same,normalized growth,"S. cerevisiae deletion strains, locus YOR083W, strain WHI5, stronger effect = lower value",0.868 (active)
same,normalized growth,"S. cerevisiae deletion strains, locus YOR106W, strain vam3, stronger effect = lower value",0.85 (active)
same,normalized growth,"S. cerevisiae deletion strains, locus YOR136W, strain idh2, stronger effect = lower value",0.953
same,normalized growth,"S. cerevisiae deletion strains, locus YOR144C, strain elg1, stronger effect = lower value",0.898 (active)
same,normalized growth,"S. cerevisiae deletion strains, locus YOR184W, strain ser1, stronger effect = lower value",0.621 (active)
same,normalized growth,"S. cerevisiae deletion strains, locus YOR231W, strain MKK1, stronger effect = lower value",1.01
same,normalized growth,"S. cerevisiae deletion strains, locus YOR265W, strain rbl2, stronger effect = lower value",0.892 (active)
same,normalized growth,"S. cerevisiae deletion strains, locus YOR270C, strain vph1, stronger effect = lower value",0.617 (active)
same,normalized growth,"S. cerevisiae deletion strains, locus YOR290C, strain snf2, stronger effect = lower value",0.746 (active)
same,normalized growth,"S. cerevisiae deletion strains, locus YOR316C, strain cot1, stronger effect = lower value",0.881 (active)
same,normalized growth,"S. cerevisiae deletion strains, locus YPL051W, strain arl3, stronger effect = lower value",0.771 (active)
same,normalized growth,"S. cerevisiae deletion strains, locus YPL078C, strain atp4, stronger effect = lower value",0.774 (active)
same,normalized growth,"S. cerevisiae deletion strains, locus YPL106C, strain sse1, stronger effect = lower value",1.04
same,normalized growth,"S. cerevisiae deletion strains, locus YPL240C, strain hsp82, stronger effect = lower value",0.879 (active)
same,normalized growth,"S. cerevisiae deletion strains, locus YPL241C, strain CIN2, stronger effect = lower value",0.943 (active)
same,normalized growth,"S. cerevisiae deletion strains, locus YPL256C, strain CLN2, stronger effect = lower value",0.996
same,normalized growth,"S. cerevisiae deletion strains, locus YPR119W, strain clb2, stronger effect = lower value",0.87 (active)
same,normalized growth,"S. cerevisiae deletion strains, locus YPR141C, strain kar3, stronger effect = lower value",0.963
same,normalized growth,"S. cerevisiae deletion strains, locus YPR163C, strain tif3, stronger effect = lower value",0.903 (active)
same,normalized growth,"S. cerevisiae deletion strains, locus YPR167C, strain met16, stronger effect = lower value",0.882 (active)
same,normalized growth,"S. cerevisiae deletion strains, strain wtn01, stronger effect = lower value",0.859 (active)
same,normalized growth,"S. cerevisiae strains, strain wild type, stronger effect = lower value",0.888 (active)

# — PubChem BioAssay AID1159580 (chemical genetic matrix, 2015)
